Assay results as given in PubChem BioAssay (NCATS).
Records with an inconclusive call do not appear. Where a call stands in place of a potency, no number is given. Unmarked numbers belong to inactive results. Calls of active or inactive are those of the source. The call rests on the fitted dose curve; in most records, active means well fitted curve in the direction sought with a large enough effect; inconclusive means small, poorly fitted or top-dose-only effect, or another doubt; inactive means no such curve, though single readings can be large; an effect the other way counts as inactive or inconclusive.

Assays:
[1] = biological target: Rap guanine nucleotide exchange factor 3 (Homo sapiens) (UniProt O95398); assay: Confirmatory qHTS for antagonist of cAMP-regulated guanine nucleotide exchange factor 3 (EPAC1) (AID 1645880); further: nearly all actives have a fitted effect of over 55% in size; further: potency means the concentration at half of the fitted maximal effect
Sequence of Rap guanine nucleotide exchange factor 3 (Homo sapiens) (O95398 whole entry, looked up): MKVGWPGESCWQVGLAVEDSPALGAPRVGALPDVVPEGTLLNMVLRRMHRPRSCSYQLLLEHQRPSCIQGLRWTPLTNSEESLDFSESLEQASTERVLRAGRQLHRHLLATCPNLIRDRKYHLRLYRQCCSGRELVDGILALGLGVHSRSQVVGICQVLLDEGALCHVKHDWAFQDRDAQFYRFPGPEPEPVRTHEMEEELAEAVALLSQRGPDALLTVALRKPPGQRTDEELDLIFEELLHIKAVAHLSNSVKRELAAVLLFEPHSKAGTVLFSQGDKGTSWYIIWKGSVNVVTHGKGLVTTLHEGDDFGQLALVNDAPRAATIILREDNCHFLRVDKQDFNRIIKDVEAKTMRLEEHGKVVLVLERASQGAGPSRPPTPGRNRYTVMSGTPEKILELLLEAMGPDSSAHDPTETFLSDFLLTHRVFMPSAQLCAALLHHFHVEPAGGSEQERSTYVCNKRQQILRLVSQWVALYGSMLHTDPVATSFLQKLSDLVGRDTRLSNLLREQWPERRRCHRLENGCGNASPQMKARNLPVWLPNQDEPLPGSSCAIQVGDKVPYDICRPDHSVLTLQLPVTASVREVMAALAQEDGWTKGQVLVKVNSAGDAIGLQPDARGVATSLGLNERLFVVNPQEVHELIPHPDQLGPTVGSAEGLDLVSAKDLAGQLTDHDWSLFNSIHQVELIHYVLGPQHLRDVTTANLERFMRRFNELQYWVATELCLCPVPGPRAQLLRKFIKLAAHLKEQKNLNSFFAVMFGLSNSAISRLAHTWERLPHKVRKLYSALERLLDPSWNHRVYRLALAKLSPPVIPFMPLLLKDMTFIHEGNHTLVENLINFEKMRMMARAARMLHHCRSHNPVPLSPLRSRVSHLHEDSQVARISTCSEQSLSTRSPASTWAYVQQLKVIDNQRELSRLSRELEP
Summary of the method: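 Nucleotide exchange uses 100 nM EPAC1, 250 nM RAP1B-BODIPY-GDP and 50 uM GDP, with compounds in a concentration-titration series. After 5 min at room temperature, fluorescence (480 nm ex/540 nm em) is read every 5 min for 30 min. Data are normalized to control ATA and DMSO.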

[2] = biological target: Rap guanine nucleotide exchange factor 3 (Homo sapiens) (UniProt O95398); assay: Confirmatory qHTS for agonist of cAMP-regulated guanine nucleotide exchange factor 3 (EPAC1) (AID 1645881);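 further: EPAC1 catalysed release of BODIPY-GDP from Rap1B seen as fluorescence loss; nearly all actives have a fitted effect of over 75% in size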
[3] = biological target: Rap guanine nucleotide exchange factor 4 (Homo sapiens) (UniProt Q8WZA2); assay: Confirmatory qHTS for agonist of cAMP-regulated guanine nucleotide exchange factor 4 (EPAC2) (AID 1645884);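 further: nucleotide exchange releases bodipy-GDP from Rap1 and this lowers its fluorescence; nearly all actives have a fitted effect of over 65% in size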
Sequence of Rap guanine nucleotide exchange factor 4 (Homo sapiens) (Q8WZA2 whole entry, looked up): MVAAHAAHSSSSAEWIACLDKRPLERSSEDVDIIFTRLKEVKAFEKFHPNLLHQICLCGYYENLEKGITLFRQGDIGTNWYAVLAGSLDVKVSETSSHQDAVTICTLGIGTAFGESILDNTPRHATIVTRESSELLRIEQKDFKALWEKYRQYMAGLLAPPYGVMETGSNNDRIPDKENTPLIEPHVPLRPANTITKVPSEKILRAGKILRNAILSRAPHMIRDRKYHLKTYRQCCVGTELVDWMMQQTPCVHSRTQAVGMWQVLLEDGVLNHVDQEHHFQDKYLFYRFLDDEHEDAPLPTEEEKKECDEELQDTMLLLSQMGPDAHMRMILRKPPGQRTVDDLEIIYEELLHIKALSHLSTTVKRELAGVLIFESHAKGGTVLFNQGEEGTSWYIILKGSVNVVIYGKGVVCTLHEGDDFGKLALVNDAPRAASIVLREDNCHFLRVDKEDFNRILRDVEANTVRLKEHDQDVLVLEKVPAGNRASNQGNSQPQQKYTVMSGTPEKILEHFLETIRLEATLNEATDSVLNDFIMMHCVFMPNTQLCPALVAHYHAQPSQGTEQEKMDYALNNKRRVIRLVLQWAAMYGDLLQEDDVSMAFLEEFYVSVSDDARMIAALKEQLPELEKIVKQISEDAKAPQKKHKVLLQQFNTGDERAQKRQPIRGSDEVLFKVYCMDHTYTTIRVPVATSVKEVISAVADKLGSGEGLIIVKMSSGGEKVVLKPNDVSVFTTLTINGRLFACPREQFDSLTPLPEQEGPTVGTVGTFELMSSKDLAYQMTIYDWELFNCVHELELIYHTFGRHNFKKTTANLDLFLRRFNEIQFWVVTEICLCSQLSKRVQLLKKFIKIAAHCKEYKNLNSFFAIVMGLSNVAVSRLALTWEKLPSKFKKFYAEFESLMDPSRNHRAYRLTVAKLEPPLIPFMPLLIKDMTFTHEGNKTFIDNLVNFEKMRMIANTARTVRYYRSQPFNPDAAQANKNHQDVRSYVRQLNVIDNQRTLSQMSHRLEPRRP

[4] = biological target: Rap guanine nucleotide exchange factor 4 (Homo sapiens) (UniProt Q8WZA2); assay: Confirmatory qHTS for antagonist of cAMP-regulated guanine nucleotide exchange factor 4 (EPAC2) (AID 1645885); further: nearly all actives have a fitted effect of over 25% in size; further: potency means the concentration at half of the fitted maximal effect
[5] = biological target: Rap guanine nucleotide exchange factor 3 (Homo sapiens) (UniProt O95398); assay: Counterscreen qHTS for antagonist of cAMP-regulated guanine nucleotide exchange factor 3 (EPAC1) (AID 1645888);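 further: fluorescence loss as bound BODIPY-GDP is released from Rap1B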
Summary of the method: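 Rap1B-BODIPY-GDP 250 nM + GDP 50 uM; cpds 7-pt, final 9.74 nM–152 uM (activator mode) or from 7.32 nM upwards (inhibitor mode); RT; FI 480/540 nm at 5 and 30 min, then ± cAMP, reread.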

Row | Compound | Potency [1] | Potency [2] | Potency [3] | Potency [4] | Potency [5] | outcome [4] | activation [3] | activity change, negative = inhibition [5]
1 | CCCN1C(=O)c2[nH]nc(-c3ccccc3)c2C1c1cccc(O)c1 (stereo not given) | inactive | inactive | inactive | inactive | inactive | – | – | –
2 | Cc1nnc(SCc2cccc3ccccc23)s1 | inactive | inactive | inactive | inactive | inactive | – | – | –
3 | O=C(c1ccccc1)N1CCN(CCc2ccccn2)CC1 | inactive | inactive | inactive | – | inactive | inactive [at 12.7 µM] | – | –
4 | CC1(C(=O)O)CCC2(C)CCC3(C)C(=CC(=O)C4C5(C)CCC(=O)C(C)(C)C5CCC43C)C2C1 (stereo not given) | inactive | inactive | inactive | inactive | inactive | – | – | –
5 | CCN(CC(=O)Nc1ccc(NC(C)=O)cc1)CC(=O)Nc1ccc(F)c(Cl)c1 | inactive | inactive | – | inactive | – | – | 5.14% [at 17.1 µM, percent relative to cAMP agonist control] | 3.51% [at 30.8 µM]
6 | COC(=O)c1cc(NC(=O)CC2C(=O)OCCN2Cc2ccccc2)cc(C(=O)OC)c1 (stereo not given) | inactive | inactive | inactive | inactive | inactive | – | – | –
7 | Cc1ccc(C2C(C#N)=C3N=C(N)c4ccccc4N3C3=C2C(=O)CCC3)cc1 (stereo not given) | inactive | inactive | – | inactive | – | – | 5.16% [at 17.1 µM, percent relative to cAMP agonist control] | -7.3% [at 30.8 µM]
8 | CC1Oc2ccc(C#N)cc2N(Cc2ccccc2OC(F)(F)F)C1=O (stereo not given) | inactive | inactive | – | inactive | – | – | 4.28% [at 17.1 µM, percent relative to cAMP agonist control] | -10.7% [at 30.8 µM]
9 | Nc1c(C(=O)Nc2ccc3c(c2)OCCO3)nnn1Cc1cccc(Br)c1 | inactive | inactive | – | inactive | – | – | 11.4% [at 17.1 µM, percent relative to cAMP agonist control] | -24.5% [at 30.8 µM]
10 | COc1ccc2oc(C(=O)CCC(=O)O)c(N)c2c1 | inactive | inactive | – | inactive | – | – | 0% [at 17.1 µM, percent relative to cAMP agonist control] | 3.66% [at 30.8 µM]
11 | Cc1cccc(NC(=O)Cn2c(O)c(N=NC(=O)c3ccncc3)c3ccccc32)c1 | inactive | inactive | inactive | inactive | inactive | – | – | –
12 | COc1ccc2c(c1)c1nnc(SCC(=O)NC3CC3)nc1n2C | inactive | inactive | inactive | 84.9 µM (active) | inactive | – | – | –
13 | COc1ccc(C(=O)N(Cc2ccccc2)c2cccc(C)c2)c(OC)c1OC | inactive | inactive | inactive | inactive | inactive | – | – | –
14 | CN1CCN(C2=C(Cl)C(=O)c3ccccc3C2=O)CC1 | 25.1 µM (active) | inactive | – | inactive | – | – | 11% [at 17.1 µM, percent relative to cAMP agonist control] | 17.9% [at 30.8 µM]
15 | COc1cc(S(=O)(=O)Nc2ccc(C)cc2)ccc1N=Cc1c(C)c(C#N)c(=O)n(C)c1O | inactive | inactive | inactive | inactive | inactive | – | – | –
16 | Cc1cc(Nc2ccccc2)n(-c2nc3ccccc3[nH]2)n1 | inactive | inactive | – | inactive | – | – | 5.09% [at 17.1 µM, percent relative to cAMP agonist control] | -0.198% [at 30.8 µM]
17 | COc1cccc(OC)c1OC(=O)/C=C/c1ccc(C)o1 | inactive | inactive | – | inactive | – | – | -0.917% [at 17.1 µM, percent relative to cAMP agonist control] | -18.3% [at 30.8 µM]
18 | O=C(c1cccc(-n2cccc2)c1)N1CCN(S(=O)(=O)c2ccccc2)CC1 | 37.9 µM (active) | inactive | inactive | inactive | inactive | – | – | –
19 | Cc1cc(SCC(=O)c2ccc(O)c(O)c2)nc2ccccc12 | 14.1 µM (active) | inactive | – | inactive | – | – | 11.2% [at 17.1 µM, percent relative to cAMP agonist control] | -6.86% [at 30.8 µM]
